Results filed as inconclusive are left out. The source made the active and inactive calls. How the source made its calls, unless noted: active means hit-call score of the fitted dose curve at least 0.9, where 1 is the maximum; inconclusive means response in the unintended direction; inactive means score below 0.9.
How the values were obtained:
[1] = biological target: Cellular tumor antigen p53 (Homo sapiens) (UniProt P04637); experiment: TOX21_p53_BLA_p2_ratio: Tox21 HCT-116 p53 Agonism Beta-lactamase Assay, Ratio, Phase 2 (AID 2283592)
Summary of the method: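 An inducible beta-lactamase reporter in HCT116 cells signals p53 pathway activation. After 16 h chemical exposure at 37C, cells load CCF4-AM substrate for 2 h at room temperature; activity is the cleaved/uncleaved emission ratio relative to DMSO.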

[2] = biological target: Cellular tumor antigen p53 (Homo sapiens) (UniProt P04637); experiment: TOX21_p53_BLA_p4_ratio: Tox21 HCT-116 p53 Agonism Beta-lactamase Assay, Ratio, Phase 4 (AID 2283601)
Summary of the method: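 Signal is the blue/green (460nm/530nm) ratio of cleaved versus uncleaved CCF4-AM substrate, read after 2 h substrate loading. Cells were HCT116 carrying the p53-responsive beta-lactamase reporter, dosed 16 h at 37C, 5% CO2; CellTiter-Glo measured in parallel.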

PGR (gene 5241) [3] = biological target: PGR (gene 5241) (UniProt P06401); experiment: TOX21_PR_BLA_Followup_Agonist_ratio: Tox21 HEK293 Progesterone Receptor (PR) Agonism Beta-lactamase Follow-Up Assay, Ratio (AID 2283933)
Summary of the method: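 HEK293T PR-UAS-bla, 2% CS-FBS; 6 hr preincubation, cpd/DMSO pinned, 16 hr 37C/5% CO2; LiveBLAzer B/G 2 hr RT; FRET ch2/ch1 ratio, agonist direction vs DMSO. Viability by CellTiter-Glo in same wells.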

PGR (gene 5241) [4] = biological target: PGR (gene 5241) (UniProt P06401); experiment: TOX21_PR_BLA_Followup_Antagonist_ratio: Tox21 HEK293 Progesterone Receptor (PR) Antagonism Beta-lactamase Follow-Up Assay, Ratio (AID 2283934)
Summary of the method: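 HEK293T PR-UAS-bla, 2% CS-FBS; 6 hr plating, then cpd + R5020 (1 nM final), 16 hr 37C/5% CO2. B/G FRET substrate 2 h RT. Ratio ch2/ch1 vs DMSO; CellTiter-Glo viability multiplexed, autofluorescence checked.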

[5] = TOX21_PR_BLA_Followup_Agonist_viability: Viability Assessment in the Tox21 HEK293 Progesterone Receptor (PR) Agonism Beta-lactamase Follow-Up Assay (AID 2283935);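 further: signal loss means lower viability so actives are cytotoxic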
Summary of the method: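 HEK293T PR-UAS-bla, 3,000 cells/well, 2% CS-FBS; 6 hr pre-incubation; cpd in DMSO, 16 hr 37C; LiveBLAzer 2 hr RT, then CellTiter-Glo 30 min RT, luminescence. Decrease = lost viability.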

PGR (gene 5241) [6] = biological target: PGR (gene 5241) (UniProt P06401); experiment: TOX21_PR_LUC_Followup_Agonist: Tox21 HEK293 Progesterone Receptor (PR) Agonism Luciferase Follow-Up Assay (AID 2283937; active means hit-call score of the fitted dose curve at least 0.9, where 1 is the maximum; inactive means score below 0.9)
Summary of the method: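 Cells: HEK293-PR-A-luc, 3,000/well, 10% charcoal-stripped FBS assay medium. Compound added after 5 h; 16 h, 37C, 0% CO2. ONE-Glo luciferase, luminescence. Positive fit vs DMSO.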

PGR (gene 5241) [7] = biological target: PGR (gene 5241) (UniProt P06401); experiment: TOX21_PR_LUC_Followup_Antagonist: Tox21 HEK293 Progesterone Receptor (PR) Antagonism Luciferase Follow-Up Assay (AID 2283938);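 further: curve fitted upward as signal gain over DMSO baseline despite antagonist label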
Summary of the method: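 A follow-up to the PR bla screen using HEK293-PR-A-luc cells, multiplexed with cell viability to flag cytotoxicity. Reporter luminescence after 16 h compound exposure was analysed relative to DMSO.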

[8] = TOX21_PR_LUC_Followup_Antagonist_viability: Viability Assessment in the Tox21 HEK293 Progesterone Receptor (PR) Antagonism Luciferase Follow-Up Assay (AID 2283940)
Summary of the method: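 Multiplexed viability counter-screen: after 5 days in charcoal-stripped-FBS medium, HEK293-PR-A-luc cells are plated, pinned with DMSO-dissolved compounds for 16 h at 37C, and ATP content is quantified luminescently via CellTiter-Glo.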

[9] = TOX21_PR_LUC_Followup_Agonist_viability: Viability Assessment in the Tox21 HEK293 Progesterone Receptor (PR) Agonism Luciferase Follow-Up Assay (AID 2283941);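 further: loss of signal means cytotoxicity so actives lower viability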
Summary of the method: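 Cells were kept 5 days in charcoal-stripped serum medium before plating HEK293-PR-A-luc at 3,000 cells/well. After 5 h they received DMSO-dissolved compound and incubated 16 h at 37C. Viability was taken from CellTiter-Glo ATP luminescence.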

[10] = TOX21_p53_BLA_p3_viability: Viability Assessment in the Tox21 HCT-116 p53 Agonism Beta-lactamase Assay, Phase 3 (AID 2283593);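 further: cells exposed to compound for 16 h before reading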
Summary of the method: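 Cellular ATP was quantified by CellTiter-Glo luminescence, read after 30 min at room temperature. Beforehand, HCT116 cells (4000/well) received compound 5 h post-seeding, 217-fold diluted from DMSO, then incubated 16 h at 37C.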

[11] = biological target: Cellular tumor antigen p53 (Homo sapiens) (UniProt P04637); experiment: TOX21_p53_BLA_p3_ratio: Tox21 HCT-116 p53 Agonism Beta-lactamase Assay, Ratio, Phase 3 (AID 2283596)
Summary of the method: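 HCT116 p53-bla cells (4000/well) given compound in DMSO (217-fold dilution) after 5 h, incubated 16 h at 37C. CCF4-AM substrate 2 h at room temperature; 460/530 nm emission ratio, gain fitted against DMSO.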

[12] = TOX21_p53_BLA_p4_viability: Viability Assessment in the Tox21 HCT-116 p53 Agonism Beta-lactamase Assay, Phase 4 (AID 2283597);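 further: hits lower the luminescence signal meaning cytotoxicity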
Summary of the method: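 Compound exposure of HCT116 cells lasts 16 h at 37C, 5% CO2, with DMSO stocks diluted 217-fold. Cellular ATP is then quantified by CellTiter-Glo luminescence after 30 min at room temperature.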

[13] = biological target: Cellular tumor antigen p53 (Homo sapiens) (UniProt P04637); experiment: TOX21_p53_BLA_p5_ratio: Tox21 HCT-116 p53 Agonism Beta-lactamase Assay, Ratio, Phase 5 (AID 2283599)
Summary of the method: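 Beta-lactamase reporter ratio (blue 460 nm over green 530 nm, 405 nm excitation) after 2 h CCF4-AM loading, in HCT-116 cells exposed 16 h at 37 C to compounds pinned at 217-fold dilution. Increases relative to DMSO baseline scored.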

[14] = TOX21_p53_BLA_p5_viability: Viability Assessment in the Tox21 HCT-116 p53 Agonism Beta-lactamase Assay, Phase 5 (AID 2283600)
Summary of the method: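 Counter-readout for cytotoxicity: ATP-dependent luminescence from CellTiter-Glo, read in the beta-lactamase wells after 30 min at RT, following a 16 h compound exposure at 37C.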

Chain of Cellular tumor antigen p53 (Homo sapiens) (P04637 whole entry, looked up): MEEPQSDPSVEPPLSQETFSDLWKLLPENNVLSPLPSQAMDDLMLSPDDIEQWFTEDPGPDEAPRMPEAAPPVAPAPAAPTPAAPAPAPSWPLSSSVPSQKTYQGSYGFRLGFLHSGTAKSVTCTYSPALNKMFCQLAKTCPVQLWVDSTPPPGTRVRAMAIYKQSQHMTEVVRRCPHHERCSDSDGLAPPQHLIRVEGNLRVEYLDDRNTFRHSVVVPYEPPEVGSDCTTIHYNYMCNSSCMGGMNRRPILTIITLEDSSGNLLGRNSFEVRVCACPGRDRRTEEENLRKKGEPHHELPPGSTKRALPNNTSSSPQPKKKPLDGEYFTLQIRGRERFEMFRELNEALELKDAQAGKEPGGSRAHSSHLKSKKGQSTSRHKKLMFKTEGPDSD
Chain of PGR (gene 5241) (P06401 whole entry, looked up): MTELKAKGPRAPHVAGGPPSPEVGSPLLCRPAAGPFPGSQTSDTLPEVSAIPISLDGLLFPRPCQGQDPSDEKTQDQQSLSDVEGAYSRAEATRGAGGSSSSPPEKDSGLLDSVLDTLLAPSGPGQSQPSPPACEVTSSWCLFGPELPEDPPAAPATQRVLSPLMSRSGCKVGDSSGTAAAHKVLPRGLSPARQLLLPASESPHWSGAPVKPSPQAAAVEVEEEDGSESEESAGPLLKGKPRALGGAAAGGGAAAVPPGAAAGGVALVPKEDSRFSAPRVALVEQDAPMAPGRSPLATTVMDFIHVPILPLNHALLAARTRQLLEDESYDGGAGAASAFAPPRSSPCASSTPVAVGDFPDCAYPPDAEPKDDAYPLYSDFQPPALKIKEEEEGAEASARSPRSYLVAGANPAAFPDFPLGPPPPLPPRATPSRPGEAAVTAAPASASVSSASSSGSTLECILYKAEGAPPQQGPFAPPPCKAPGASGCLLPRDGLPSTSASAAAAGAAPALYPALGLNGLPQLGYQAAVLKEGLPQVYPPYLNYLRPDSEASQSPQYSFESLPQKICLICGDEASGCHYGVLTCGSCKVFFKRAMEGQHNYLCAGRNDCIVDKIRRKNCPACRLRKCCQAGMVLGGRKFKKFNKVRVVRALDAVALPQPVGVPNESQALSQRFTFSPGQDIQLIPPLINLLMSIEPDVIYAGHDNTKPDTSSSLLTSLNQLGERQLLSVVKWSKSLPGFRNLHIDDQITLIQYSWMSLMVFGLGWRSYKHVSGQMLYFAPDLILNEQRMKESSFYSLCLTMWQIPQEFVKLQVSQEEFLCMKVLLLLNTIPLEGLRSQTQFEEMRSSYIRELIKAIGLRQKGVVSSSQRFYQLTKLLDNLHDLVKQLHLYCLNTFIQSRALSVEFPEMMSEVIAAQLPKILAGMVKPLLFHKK

Which results are given for CN1CC[C@H](c2c(O)cc(O)c3c(=O)cc(-c4ccccc4Cl)oc23)[C@H](O)C1?
outcome [1]: inactive; outcome [2]: inactive; outcome (PGR (gene 5241) [3]): inactive; AC50 (PGR (gene 5241) [4]): 0.206 µM (active); outcome [5]: inactive; outcome (PGR (gene 5241) [6]): inactive; AC50 (PGR (gene 5241) [7]): 0.565 µM (active); outcome [8]: inactive; outcome [9]: inactive

Which outcome [10] does the source give for O=C(/C=C/c1ccc(O)c(O)c1)O[C@@H](C(=O)O)[C@@H](OC(=O)/C=C/c1ccc(O)c(O)c1)C(=O)O here?
Its outcome is “inactive”.

And the outcome [11]?
Its outcome is “inactive”.

And the outcome [12]?
The outcome was “inactive”.

What about the outcome [13] of the same compound?
The outcome was “inactive”.

And the outcome [14]?
The outcome was “inactive”.

And the outcome [2]?
Its outcome is “inactive”.

With CCCOC(C)=O as the compound, how does the outcome [10] read?
Its outcome is “inactive”.

What about the outcome [11] of the same compound?
The outcome was “inactive”.

What about the outcome [12] of the same compound?
Its outcome is “inactive”.

What about the outcome [13] of the same compound?
Its outcome is “inactive”.

Which results are given for O[C@@H]1CO[C@H]2[C@@H]1OC[C@@H]2O?
AC50 [10]: 43.1 µM (active); outcome [11]: inactive; outcome [12]: inactive; outcome [13]: inactive

Which outcome [10] does the source give for CN(C)C(=O)Oc1ccc[n+](C)c1 here?
Its outcome is “inactive”.

What about the outcome [11] of the same compound?
The outcome was “inactive”.

What about the outcome [12] of the same compound?
Its outcome is “inactive”.

What about the outcome [13] of the same compound?
The outcome was “inactive”.

What about the outcome [14] of the same compound?
The outcome was “inactive”.

And the outcome [2]?
The outcome was “inactive”.

With CCCCOC(=O)CC#N as the compound, how does the outcome [1] read?
Its outcome is “inactive”.

And the outcome [14]?
Its outcome is “inactive”.

And the outcome [2]?
Its outcome is “inactive”.

What does the source list for CCN(CC)CCOC(=O)C(c1ccccc1)C1CCCCC1 (centres undefined)?
outcome [1]: inactive; outcome [14]: inactive; outcome [2]: inactive

For CCOC(=O)Nc1ccc2c(c1)N(C(=O)CN(C)C)c1ccccc1CC2, which outcome [10] is on record?
Its outcome is “inactive”.

What does the source list for CCOc1ccccc1N?
outcome [1]: inactive; outcome [2]: inactive

Which results are given for O=C(NCCCN1CCOCC1)c1ccc(Cl)cc1?
outcome [1]: inactive; outcome [2]: inactive

For Cc1cc(O)c(Cl)cc1C, which outcome [10] is on record?
The outcome was “inactive”.

What about the outcome [11] of the same compound?
Its outcome is “inactive”.

And the outcome [12]?
Its outcome is “inactive”.

And the outcome [13]?
Its outcome is “inactive”.

Which outcome [10] does the source give for COc1ccc(C2CNC(=O)C2)cc1OC1CCCC1 (centres undefined) here?
The outcome was “inactive”.

Which outcome [1] does the source give for CCCCCO here?
Its outcome is “inactive”.

What about the outcome [2] of the same compound?
Its outcome is “inactive”.

With CCOC(=O)C(Br)c1ccccc1 (centres undefined) as the compound, how does the outcome [1] read?
Its outcome is “inactive”.

And the outcome [2]?
The outcome was “inactive”.

Which outcome [1] does the source give for CC(C)(C)NCC(O)COc1cccc2c1CCC(=O)N2 (centres undefined) here?
The outcome was “inactive”.

And the outcome [2]?
The outcome was “inactive”.

For CC1(c2ccccc2)OC(C(=O)O)=CC1=O (centres undefined), which outcome [1] is on record?
Its outcome is “inactive”.

And the outcome [2]?
The outcome was “inactive”.

Which results are given for NC(=O)C1(N2CCCCC2)CCN(CCCC(=O)c2ccc(F)cc2)CC1?
AC50 [10]: 36.2 µM (active); outcome [11]: inactive; outcome [12]: inactive; outcome [13]: inactive

Which outcome [10] does the source give for NCc1ccc(S(N)(=O)=O)cc1 here?
Its outcome is “inactive”.

What about the outcome [11] of the same compound?
The outcome was “inactive”.

And the outcome [12]?
Its outcome is “inactive”.

What about the outcome [13] of the same compound?
The outcome was “inactive”.

Which results are given for C=CC(C)CCC=C(C)C (centres undefined)?
outcome [1]: inactive; outcome [14]: inactive; outcome [2]: inactive

Which outcome [1] does the source give for COc1ccc2c(c1)C(=O)N(CCc1ccc(S(=O)(=O)NC(=O)NC3CCCCC3)cc1)C(=O)C2(C)C here?
The outcome was “inactive”.

What about the outcome [2] of the same compound?
The outcome was “inactive”.

Which outcome [10] does the source give for O=[N+]([O-])c1cc([N+](=O)[O-])c2ccc(S(=O)(=O)O)cc2c1O here?
Its outcome is “inactive”.

With CCCC(C)CO (centres undefined) as the compound, how does the outcome [1] read?
The outcome was “inactive”.

What about the outcome [2] of the same compound?
The outcome was “inactive”.

Reference: PubChem BioAssay (EPA / NIEHS)
